Data as given in ChEMBL document CHEMBL3988442, “University of Dundee, Small-Polar-MMV Screening Library” (2021).
Hit rate of the full screen: of about 48,000 compounds, about 13,000 (27%) showed an effect of 50% or more. The list shows a part of the results.

Test system: Wolbachia pipientis
Experiment: Anti-Wolbachia Cell-Based Screen
Assay type: functional
Parameters: scale not given: in the data most compounds retested in dose-response had high values
Conditions: 5 µM

SMILES	Percent Effect
O=C(c1cc(C2CCCCC2)no1)N1C[C@H]2C[C@H](O)C[C@H]2C1	95.88%
CNc1cc2c(nn1)CCN(C(=O)c1cccc3c1OCCO3)C2	94.51%
Cc1cncc(NCc2ccccc2N2CCOCC2)c1	0.5273%
CC(C)N(C)Cc1ncn2c1CN(C(=O)C1CCCO1)CCC2 (configuration not stated)	102%
CC(C)(O)CCc1ccc(C(=O)N2CCN(CC3CCCC3)CC2)cc1	-6.284%
CN(CC(=O)N(C)C)Cc1ccc(C#N)cc1F	-6.679%
COc1c(C2CCCN2Cc2nccn2C)c(C)nn1C (configuration not stated)	8.453%
Cc1nc(N2CCOCC2)nc2c1CCN(Cc1nccn1C)CC2.O=C(O)C(F)(F)F	110.5%
O=C1O[C@@H]2CN(Cc3cccnc3)C[C@@H]2N1CCCN1CCOCC1	7.451%
O=C(CCc1cccnc1)N(Cc1ccsc1)CC1CCCO1 (configuration not stated)	-15.29%
CC(=O)Nc1cccc(C(=O)Nc2cnc3n2CCCC3)c1	-12.98%
Cc1cnc(NC(=O)N2CCOCC2)s1	-16.98%
Cc1cccc(-c2nc(CN3CCOCS3(=O)=O)c(C)o2)c1	4.701%
Cc1ccsc1C(=O)N1CCn2cnc(COCC3CC3)c2C1	0.0867%
O=C(c1cncs1)N1CCOCC(Cc2ccccn2)C1 (configuration not stated)	121.8%
Cc1cc(C(=O)N2CC[C@H]3[C@@H]2CCC(=O)N3c2ccccc2)no1	-22.73%
CN(C)C(=O)c1n[nH]c2c1CN(Cc1nccs1)CC2.O=C(O)C(F)(F)F	-9.505%
COc1ccc(CCC(=O)N2CCCC(n3cncn3)C2)cc1 (configuration not stated)	106.9%
Cn1cc(N2CC3(COCCN(Cc4ccsc4)C3)OCC2=O)cn1.O=C(O)C(F)(F)F (configuration not stated)	-6.124%
Cc1cnn(C2CN(CC(O)COCc3ccc4c(c3)OCO4)C2)c1 (configuration not stated)	-34.94%
COCCc1ncc(CN2CCC(Oc3ccccc3C)CC2)cn1	2.53%
COC(=O)C(C)(C)C(C)(C)NC(=O)Nc1nnc(-c2ccccn2)s1	-11.99%
COCCOCC(=O)NC(C#N)c1ccccc1C (configuration not stated)	-6.044%
COCC1c2c(cnn2C)CCN1C(=O)c1cc(C)on1.O=C(O)C(F)(F)F (configuration not stated)	103.5%

SMILES	Percent Effect
CC(C)c1nsc(N2CCOC3(CCCC3)C2)n1	-27.55%
CN(C)CC1(O)CCN(S(=O)(=O)c2ccc(F)cc2)C1 (configuration not stated)	-17.25%
Cc1cc(CNC(=O)CN2CCN(C(=O)OC(C)(C)C)CC2)ccc1F	-110.5%
O=S(=O)(c1ccc(C(F)(F)F)cc1)N1CCC(OCc2ccccn2)C1 (configuration not stated)	-13.15%
COc1ccc(-c2cc(CC3(NCc4ccc(C)o4)COC3)no2)cc1	0%
CNC(=O)NC(=O)CNC(CC(F)(F)F)c1ccc(F)cc1 (configuration not stated)	13.05%
O=C(NCc1csc(Br)c1)c1ccc(=O)[nH]n1	9.228%
O=C(c1cccc(CN2CCCC2)c1)N1CCCC(n2cncn2)C1 (configuration not stated)	-4.839%
CC1c2ncc(COCC3CCOCC3)n2CCN1Cc1cccnc1.O=C(O)C(F)(F)F.O=C(O)C(F)(F)F (configuration not stated)	-7.39%
COc1ccc(-c2n[nH]c(C)c2CC(=O)NCC2CCOCC2)cc1	94.98%
N#CCSCCCN1CCCN(C(=O)c2ccccc2)CC1	13.73%
CC(C)c1nccn1C1CCCN(C(=O)c2cc(C(N)=O)cs2)C1 (configuration not stated)	117.7%
Cc1cc(C(=O)N2CCN(Cn3cc(Cl)cn3)CC2)on1	0.1609%
COC1CCN(C(=O)c2ccc3ncsc3c2)CC1	13.06%
O=c1n(Cc2ccc(C(F)(F)F)cc2)nc2ncccn12	133.4%
Cc1oncc1C(=O)N1CCC2(CCN(Cc3cccnc3)C2=O)C1.O=C(O)C(F)(F)F (configuration not stated)	107.4%
FC1(F)CCN(Cc2ccncc2)CC12CCN(c1cnccn1)C2.O=C(O)C(F)(F)F.O=C(O)C(F)(F)F.O=C(O)C(F)(F)F (configuration not stated)	91.26%
Cc1ccccc1C1(C(=O)NCCN2CCCC2)CCOCC1	3.645%
Cc1ncnc(NC(CC(C)(C)C)c2cccnc2)c1C (configuration not stated)	-0.1537%
Cc1cccc(CN2CC[C@H]3O[C@H](C(=O)Nc4cnccn4)CC[C@H]32)n1.O=C(O)C(F)(F)F.O=C(O)C(F)(F)F	108.3%
CCNc1nc(C)c(C(=O)N(C)Cc2nc(-c3ccncc3)no2)s1	-39.74%
CC(C)CC(=O)N1CCCn2cnc(CN3CCCC3=O)c2C1	1.077%
NCC1CCN(c2cnn(CCCn3cccn3)c(=O)c2)CC1	3.68%
CC(C)Cc1ncc2c(n1)CN(c1nccc(N(C)C)n1)C2	-11.83%

SMILES	Percent Effect
Cc1nc(C)n(CC2CCCN2CCC(=O)N2CCCCC2)n1 (configuration not stated)	145.3%
O=C(Cn1cc(-c2ccccc2)cn1)N1CCNC1=O	110%
CCc1cnc(C)nc1NCCC(=O)N1CCC(C)CC1	-0.3722%
Cc1csc(N2CCCN(C(=O)c3cnns3)CC2)n1	3.916%
Fc1cnccc1CN1CCCC2(CCN(c3ncccn3)CC2)C1.O=C(O)C(F)(F)F	-3.022%
CCOCCn1nc(C)cc1C(=O)N1CCC2(CC1)[C@H](O)C[C@@H]2OCC	-36.55%
COCCn1cnnc1CN(C)c1nc(N)ncc1C	15.34%
CC/C(C)=C/CCN1CCN(C)C2(CCNC(=O)CC2)C1 (configuration not stated)	-7.249%
CC(C)[C@@H]1CN(Cc2ccsc2)C[C@H]1NS(=O)(=O)N(C)C	12.46%
CNc1ccc(CC2CCCN(C(=O)c3scnc3C)C2)nn1 (configuration not stated)	109.5%
CC(C)N(C)Cc1cnc2n1CCN(C(=O)c1cccs1)C2	6.203%
O=C(c1cccs1)N1CC(C(=O)N2CCCC2)C2(CCOCC2)C1 (configuration not stated)	-9.07%
O=C(NCCC(=O)N1CCCC1)c1nn(-c2ccccc2F)cc1O	-1.899%
O=C(NCc1cccc(F)c1)NCC(O)c1cccc(F)c1 (configuration not stated)	96.97%
CC(C)C(=O)Nc1ccc(Oc2ccc3c(c2)OCO3)nc1	107.3%
CC(O)CNC(=O)NCc1cccnc1OC1CCCC1 (configuration not stated)	3.42%
CCCc1cc(C(=O)N2C[C@H](O)[C@@H](N3CCCC3)C2)ccn1	-25.18%
Cc1nc(C)n(CC2CN(CCOCC(F)(F)F)CCO2)n1 (configuration not stated)	-2.106%
CC(=O)Nc1nc(COc2nc(C)no2)cs1	-3.939%
Cc1c(C(=O)N(C)C)cccc1N(C)S(C)(=O)=O	107%
O=C(c1ccc2c(c1)OCO2)N1C[C@H](OCC2CC2)[C@H]2COC[C@H]21	-18.04%
CCOCC1CN(C(=O)c2cc(C)oc2C)Cc2c1cnn2C.O=C(O)C(F)(F)F (configuration not stated)	4.422%
CNC(=O)C(NC(C)=O)c1ccc(F)c(F)c1 (configuration not stated)	-14.34%
Cn1ccnc1-c1cccc(NC(=O)NCCCN2CCOCC2)c1	9.655%
